# Screening results from PubChem.
# Giardia FBPA inh: qHTS Assay for Inhibitors of Fructose-1,6-bisphosphate Aldolase from Giardia Lamblia; hit rate 0.71% among 290,000; purified Giardia FBPA; AID 2451, 2010; Potency, µM (highest dose often 59.6 µM), for inactives: top-dose activity, negative = inhibition, most hits filed as inhibitors; also: potency is read from the fitted curve at half-maximal effect; % is scaled to controls: 0 for no effect and ±100 for the full control effect; nearly all actives have a fitted effect of over 55% in size
#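 40 nM FBPA preincubated 10 min at RT with compound (up to 57.5 uM final), then substrate plus GAPDH/TPI/NAD/arsenate coupling and diaphorase/resazurin added. Fluorescence read after 20 min at RT, 525/598 nm.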
# CHX counter: Cycloheximide Counterscreen for Small Molecule Inhibitors of Shiga Toxin; cell reporter, cycloheximide protein synthesis inhibition counterscreen; max response, %; hit rate 12% among 300,000; AID 2314, 2010; in the data active = max response mostly above about 13%, no sharp cut-off; inactive = mostly below about 14%; also: read at 38.3 µM for the half of the compounds with a filed dose; 0% is about no effect
# Tb PYK inh: qHTS of Trypanosoma Brucei Inhibitors | TbPYK enzyme, Kinase-Glo Plus ATP luminescence, 45 min | AID 624173, 2012 | Potency, µM (top dose mostly 76.8 µM), inactives show at the highest dose activity, negative = inhibition, usual class: inhibitors | hit rate 0.12% among 410,000 | pyruvate kinase (Trypanosoma brucei), Q57TT1; also: potency is read from the fitted curve at half-maximal effect; % is scaled to controls: 0 for no effect and ±100 for the full control effect; nearly all actives have a fitted effect of over 50% in size
#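 Quantitative HTS: titrated library compounds versus trypanosomal pyruvate kinase in TEA buffer (pH 7.2) containing KCl, MgCl2, BSA and Tween-20. Reactions were initiated with ADP, 130 uM final. Kinase-Glo Plus luminescence was read after 45 min at RT.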
# LmPK inhibitor: qHTS Assay for Inhibitors of Leishmania Mexicana Pyruvate Kinase (LmPK) | Q27686 | purified LmPK, Kinase-Glo ATP luminescence, 1 h | Potency, µM (doses to about 57.5 µM), for the others: at the highest dose activity change, negative = inhibition, usual class: inhibitors | hit rate 0.37% among 290,000; also: potency is read from the fitted curve at half-maximal effect; % is scaled to controls: 0 for no effect and ±100 for the full control effect
# Target sequence (Q27686 whole entry, looked up): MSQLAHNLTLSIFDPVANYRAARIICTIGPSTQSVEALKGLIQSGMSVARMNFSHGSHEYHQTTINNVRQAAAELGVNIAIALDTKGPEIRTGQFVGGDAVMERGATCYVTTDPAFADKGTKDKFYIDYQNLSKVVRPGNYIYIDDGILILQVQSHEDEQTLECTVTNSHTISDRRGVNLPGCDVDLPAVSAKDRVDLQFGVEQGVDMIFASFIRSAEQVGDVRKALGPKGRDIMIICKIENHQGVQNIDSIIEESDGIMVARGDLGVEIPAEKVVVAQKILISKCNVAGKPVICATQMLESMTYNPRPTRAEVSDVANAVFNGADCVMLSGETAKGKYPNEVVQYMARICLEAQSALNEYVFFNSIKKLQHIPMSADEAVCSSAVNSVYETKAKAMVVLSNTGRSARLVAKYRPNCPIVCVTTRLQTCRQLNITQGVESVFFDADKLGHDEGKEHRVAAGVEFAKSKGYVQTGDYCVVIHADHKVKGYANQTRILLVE
#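 Purified LmPK (0.1 nM) with 0.5 mM PEP and 0.1 mM ADP in imidazole buffer pH 7.2 with MgCl2/KCl, 1 h at room temperature. ATP formed was read by luciferase luminescence and normalized to no-enzyme and uninhibited controls.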
# Shiga inhibitor: A qHTS for Small Molecule Inhibitors of Shiga Toxin | Vero cells, Shiga toxin protein synthesis inhibition reporter | inhibition, % at 38.7 µM | hit rate 9.2% among 290,000 | AID 2315, 2010; in the data active = inhibition mostly above about 28%, no sharp cut-off; inactive = mostly below about 43%; also: 0% is about no effect
# Sm TGR block: qHTS Assay for the Inhibitors of Schistosoma Mansoni Peroxiredoxins; Potency, µM (titrated, usually from 114 µM), without a hit: at the top dose activity change, negative = inhibition, actives largely listed as inhibitors; Schistosoma mansoni thioredoxin glutathione reductase (TGR), Q962Y6; AID 485364, 2010; hit rate 3% among 360,000; purified TGR, DTNB reduction, TNB absorbance 405 nm; also: potency is read from the fitted curve at half-maximal effect; % is scaled to controls: 0 for no effect and ±100 for the full control effect; nearly all actives have a fitted effect of over 60% in size
#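 Kinetic colorimetric format: TGR-catalysed, NADPH-driven DTNB reduction monitored via TNB absorbance. Enzyme dispensed at 20 nM; compound exposure 15 min at room temperature before reaction start.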
# The depositor's hits bear a star; ? = inconclusive; . = not tested or not shown; [ ] = another dose, or the depositor's remark. The sample as a whole holds a higher share of hits than the screen did. Unless noted, calls follow the shape of the dose curve; as a rule, active = well fitted curve in the direction sought with a large enough effect; inconclusive = small, poorly fitted or top-dose-only effect, or another doubt; inactive = no such curve, though single readings can be large; an effect the other way counts as inactive or inconclusive.
SMILES,Giardia FBPA inh,CHX counter,Tb PYK inh,LmPK inhibitor,Shiga inhibitor,Sm TGR block
Nc1n[nH]c(-c2ccccc2)n1,.,6,3%,-4%,62,10%
C/C(=N\NC(=O)c1ccccc1O)C1C(=O)c2ccccc2C1=O,-11%,29*,.,-6%,36,9%
CCc1ccc(NC(=O)Cc2ccc(OC)cc2)cc1,0%,28*,.,-1%,41*,-6%
C/C(=N\NC(=O)CNc1cccc2ccccc12)c1ccccc1,1%,-7,-6%,-7%,-14,5%
O=C(COc1ccccc1)Nc1ccncc1Cl,.,52*,4%,-2%,92*,3%
CCn1nc(C)cc1C(=O)N1CCc2c([nH]c3ccccc23)C1c1cc(F)ccc1F (configuration not stated),-3%,55*,3%,-3%,82*,1%
Cc1ccc(N2C(=O)c3ccccc3C2C(=O)c2ccc(C)c(C)c2O)cc1 (configuration not stated),-23%,18*,-8%,12%,31,4.5µM*
CN1/C(=N\O)c2cccc3cccc1c23,8.9µM*,-4,-10%,-2%,13,-7%
c1ccc(-c2cnnc(N3CCCCC3)n2)cc1,-1%,33*,4%,-24%,112*,0%
O=C(/C=C/c1ccc(Cl)cc1Cl)c1nc2ccccc2[nH]1,7%,-4,-5%,1%,30,-17%
c1ccc(-n2cnnc2SCc2cn3ccccc3n2)cc1,-12%,-1,-2%,-1%,25,1%
CC[C@]1(c2ccccc2C)ON(c2ccccc2C(F)(F)F)C1=O,.,.,-7%,.,.,56µM*
Cn1c(=O)[nH]c(=O)c2c1nc(SCCCO)n2CCCc1ccccc1,-10%,-5,-7%,-3%,-15,?
CNC(=O)c1ccc(NC(=O)Nc2ccccc2)cc1,9%,30*,-2%,-2%,50*,0%
COC(=O)c1cccc2nc3c(C(C)O)cccc3nc12 (configuration not stated),?,8.1*,-1%,-6%,22,0%
COc1ccc(-c2ccc(NS(=O)(=O)c3cc(C)c(C)cc3C)cc2)nn1,.,.,1%,.,.,9%
Cc1cccc(N2C(=O)C(CC(=O)Nc3ccc(F)cc3)N(C3CCCC3)C2=O)c1 (configuration not stated),.,.,-15%,.,.,-3%
Cc1nc(Cc2nnc(SCc3nc(N)nc(Nc4ccccc4C)n3)o2)cs1,-1%,-1,12%,-5%,-4,-1%
O=C1/C(=C/c2ccccc2)CCC1C1CCCC1 (configuration not stated),1%,40*,1%,-10%,76*,6%
O=S(=O)(Nc1ccc2c(c1)OCCO2)c1c(F)cccc1F,-5%,-2,0%,3%,-3,-18%
Cc1ccc(NC(=O)c2c(C)oc3ncn(C)c(=O)c23)cc1F,.,.,-1%,.,.,3%
COc1cc(OC)cc(C(=O)Nc2nc3ccc(S(C)(=O)=O)cc3s2)c1,0%,17,-4%,4%,52*,-2%
CCOc1cc2[nH]c(=S)n(CCCN(CC)CC)c(=O)c2cc1OCC,-25%,-2,-5%,-6%,-5,6.3µM*
CCN(CCCNC(=O)c1cc2c(=O)n(C)c3ccccc3c2s1)Cc1ccccc1,.,.,0%,.,.,-19%
Cc1ccc(-c2cc(C(=O)Nc3cc(C)on3)c3ccccc3n2)c(C)c1,-11%,13,3%,0%,13,-11%
SMILES,Giardia FBPA inh,CHX counter,Tb PYK inh,LmPK inhibitor,Shiga inhibitor,Sm TGR block
O=C(OCc1nnc(-c2ccccc2)o1)c1cc2ccccc2cc1O,-1%,12,1%,0%,31,0%
Cc1ccc(S(=O)(=O)NCC(=O)OCc2csc(-c3ccccc3)n2)cc1,-3%,15*,4%,0%,-9,-19%
O=C(Nc1nnc([C@H]2C[C@H](O)[C@@H](CO)O2)s1)c1cccc(Oc2ccccc2)c1,.,.,3%,.,.,.
COc1ccc(/C=C(\C#N)C(=O)N2CCOCC2)cc1Br,5%,-2,-6%,-4%,-14,4%
Fc1ccc(NC(=S)N2N=CCC2c2ccccc2)cc1 (configuration not stated),-20%,80*,.,2%,61*,-1%
O=C(N[C@@H](Cc1ccccc1)C(=O)O)c1ccccc1,10%,.,.,.,.,.
O=C(CCC(=O)Nc1ccccc1)NCCO,2%,-2,3%,1%,-2,-4%
COc1cccc(Cn2cc(C)cc(NC(=O)NCc3ccccc3)c2=O)c1,-2%,15*,-2%,6%,.,-24%
CN(CCCNC(=O)c1ccc(/C=N/O)nc1)CCCN(C)Cc1ccccc1,.,-2,6%,-3%,-9,11%
N#C/C(=C/c1cccs1)c1ccccn1,0%,35*,3%,-21%,73*,0%
CC(C)(C)C(=O)Nc1cc2c3c(c1)CCC(=O)N3CCC2,3%,-4,-3%,-8%,11,-7%
CC[C@H](C)[C@H](NC(=O)[C@H](CCC(=O)O)NC(=O)CNC(=O)[C@@H](NC(=O)[C@@H]1CCCN1C(=O)[C@@H](NC(=O)[C@@H]1CCCN1C(=O)[C@@H]1CCCN1C(=O)[C@H](CC(N)=O)NC(=O)[C@H](CC(N)=O)NC(=O)[C@@H](NC(=O)[C@H](CCSC)NC(=O)[C@H](Cc1c[nH]c2ccccc12)NC(=O)CNC(=O)[C@@H](NC(=O)[C@H](CCC(N)=O)NC(=O)[C@@H](N)CCC(=O)O)[C@@H](C)CC)[C@@H](C)O)[C@@H](C)CC)C(C)C)C(=O)O,-2%,-2,.,.,-5,.
Cc1ccccc1C(=O)N1CCN(c2ccc(NC(=O)c3ccco3)cc2)CC1,12%,8,2%,-2%,-7,-4%
CC(=O)N1CCN(c2ccccc2NC(=O)COc2ccc(Cl)cc2Cl)CC1,-7%,-2,4%,3%,-10,-15%
COc1ccc(-c2csc(NC(=O)c3ccccc3NS(=O)(=O)c3ccc(F)c(F)c3)n2)cc1,-7%,-3,4%,4%,2,5%
CNC(=O)C1CCC(Cn2c(=O)c3sccc3n(CC(=O)Nc3ccc(C)c(C)c3)c2=O)CC1 (configuration not stated),.,.,3%,.,.,-9%
CN(C)S(=O)(=O)c1cccc(NC(=O)c2ccc3nccnc3c2)c1,-19%,20*,5%,8%,44,9%
O=C(O)c1ccc2c(c1)C(=O)N([C@]1(C(=O)O)CC1c1ccccc1)C2=O (some centres not stated),10%,-2,.,.,-5,2%
O=C1CCCc2c1cc(C(=O)Nc1ccc(Br)cn1)c(=O)n2-c1ccccc1,?,1,?,?,-3,18µM*
Cc1ccc(CN2C(=O)N/C(=C\c3cccn3-c3cccc(C(=O)O)c3)C2=O)cc1,8%,5,-7%,0%,7,35µM*
COc1ccccc1N(C)S(=O)(=O)c1ccc(C(=O)Nc2cccc(S(=O)(=O)N3CCOCC3)c2)cc1,.,.,4%,.,.,.
Cc1cc(-c2nnc(CCC(=O)N(CC3CCC3)CC3CCCO3)o2)no1 (configuration not stated),0%,44*,2%,-2%,78*,-7%
